In the library only some 0.74% were active in any assay of this set; here they are far more common.
LYPLA1 inh – LYPLA1 inhibitors, primary screen, counter-screen for PME1 inhibitor project, biochemical, fluorescence polarization, FP-Rh probe ABPP | 0.16% of 320,000 active | recombinant LYPLA1 | Acyl-protein thioesterase 1 (Homo sapiens), O75608 | inhibition, % at 5.9 µM;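 active means inhibition above the mean of all tested compounds plus 3 SD, set per campaign, cut at about 14% in these data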;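 further: inhibitors block serine hydrolase probe labeling of LYPLA1 so polarization falls; 0% = enzyme with DMSO and 100% = wells lacking LYPLA1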
Target sequence (O75608 whole entry, looked up): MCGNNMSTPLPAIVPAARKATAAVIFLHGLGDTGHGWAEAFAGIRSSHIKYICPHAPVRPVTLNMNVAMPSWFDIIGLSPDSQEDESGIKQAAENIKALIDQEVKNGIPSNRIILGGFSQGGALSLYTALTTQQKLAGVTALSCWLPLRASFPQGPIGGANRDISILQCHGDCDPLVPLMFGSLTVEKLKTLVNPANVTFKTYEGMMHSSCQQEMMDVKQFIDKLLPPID
p97 ATPase inh – inhibitors of human p97 ATPase, primary screen, biochemical; AID 1481, 2009; recombinant p97 ATPase, Kinase-Glo ATP luminescence, 3 h; 0.42% of 220,000 active; inhibition, % at 8 µM; in the data active means inhibition above about 15%;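 further: 0% = DMSO vehicle and 100% = wells lacking enzyme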
Redox H2O2 prof – compounds producing H2O2 with reducing agent – biochemical, NIH compound library profiling, artefact control for MLSCN library redox annotation, primary screen. DTT-dependent redox cycling H2O2, phenol red/HRP absorbance; 100% = 100 µM peroxide control, 0% = buffer. 0.03% of 200,000 active. activation, % at 10 µM;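 active means activation of at least 50% relative to the plate's high and low controls in the primary single-dose screen; inactive means activation below 50%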;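 further: compound incubated with DTT at 0.8 mM final as the reducing agent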
LYPLA2 counter – LYPLA2 inhibitors, primary screen, counter-screen for PME1 inhibitor project, biochemical, fluorescence polarization, FP-Rh probe ABPP; Acyl-protein thioesterase 2 (Homo sapiens), O95372; recombinant LYPLA2; inhibition, % at 5.9 µM; 0.38% of 320,000 active;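 active means inhibition above the screen-wide mean plus 3 SD, limit set per campaign, cut at about 26% in these data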;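 further: 0% = LYPLA2 with DMSO and 100% = wells lacking LYPLA2 enzyme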
Target sequence (O95372 whole entry, looked up): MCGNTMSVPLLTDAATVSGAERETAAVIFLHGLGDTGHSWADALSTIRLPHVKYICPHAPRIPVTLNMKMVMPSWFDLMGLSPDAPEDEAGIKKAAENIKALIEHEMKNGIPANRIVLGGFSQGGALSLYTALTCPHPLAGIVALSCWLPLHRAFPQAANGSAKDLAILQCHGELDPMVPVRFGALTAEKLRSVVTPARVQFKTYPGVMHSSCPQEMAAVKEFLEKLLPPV
LYPLA1 confirm – LYPLA1 inhibitors, retest, confirmation, counter-screen for PME1 inhibitor project, biochemical, fluorescence polarization, FP-Rh probe ABPP; shares compounds with LYPLA1 inh; recombinant LYPLA1; inhibition, % at 5.9 µM; 69% of 480 active;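 active means mean inhibition across replicates above the hit cutoff set in the primary screen, cut at about 15% in these data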;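 further: loss of FP-Rh probe labeling of LYPLA1 seen as lower polarization; 0% = LYPLA1 with DMSO and 100% = wells lacking LYPLA1 enzyme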
LYPLA2 conf – LYPLA2 inhibitors, retest, confirmation, counter-screen for PME1 inhibitor project, biochemical, fluorescence polarization, FP-Rh probe ABPP; shares compounds with LYPLA2 counter; recombinant LYPLA2; inhibition, % at 5.9 µM; 72% of 1,100 active; AID 2232, 2010;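 active means mean inhibition across replicates above the hit cutoff set in the primary screen, cut at about 26% in these data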;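 further: blocked labeling of the enzyme by serine hydrolase FP-Rh probe lowers polarization; 0% = enzyme with DMSO and 100% = wells lacking LYPLA2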
An asterisk follows results filed as active.

`C/C(N)=C(/C#N)C(=O)COC(=O)c1ccc(NC(N)=O)cc1` gave LYPLA1 inh -1, p97 ATPase inh 4 and LYPLA2 counter 10.
For COc1ccc(/C=C2/SC(=O)N(CCC(=O)Nc3ccc(C)cc3)C2=O)cc1OC the results were LYPLA1 inh 0, p97 ATPase inh 7, Redox H2O2 prof 1 and LYPLA2 counter -5.
Screening Cc1ccc(N=C2NC(=O)CC(C(=O)Nc3ccc4c(c3)OCO4)S2)cc1 (centres undefined) returned LYPLA1 inh 3, p97 ATPase inh 4, Redox H2O2 prof 0, LYPLA2 counter 28* and LYPLA2 conf 13.
Screening COc1ccc(C(=O)NC(=S)Nc2ccc(CN3CCOCC3)cc2)cc1Br returned LYPLA1 inh 15*, LYPLA2 counter 44*, LYPLA1 confirm 22* and LYPLA2 conf 47*.
Screening COC1=CC(=O)C(O)=C(CCCCCCC/C=C/CCCCCCCC2=C(O)C(=O)C=C(OC)C2=O)C1=O returned LYPLA1 inh 56*, LYPLA2 counter 51*, LYPLA1 confirm 72* and LYPLA2 conf 36*.
`O=C1NC(Cc2c[nH]c3ccccc23)C(=O)N1Cc1ccccc1` (centres undefined) gave LYPLA1 inh 0 and LYPLA2 counter -1.
Screening CCN1CCN(c2oc(/C=C/c3ccccc3)nc2C#N)CC1 returned LYPLA1 inh 4, p97 ATPase inh 0 and LYPLA2 counter 13.
Screening CC(C)(C)OC(=O)N1CCC[C@H]1C(=O)OCC(=O)Nc1cc(S(C)(=O)=O)ccc1Cl returned LYPLA1 inh -2 and LYPLA2 counter 1.
C(=C\c1ccccc1)/CN1CCN(c2ncnc3c2oc2ccccc23)CC1 was read as LYPLA1 inh 15*, p97 ATPase inh -10, Redox H2O2 prof 0, LYPLA2 counter 35*, LYPLA1 confirm 23* and LYPLA2 conf 32*.
`COc1cccc2c1C(=O)c1c(O)c3c(c(O)c1C2=O)C[C@@](O)(C(=O)CO)C[C@@H]3O[C@H]1C[C@H](N)[C@H](O)[C@H](C)O1` gave LYPLA1 inh 59*, p97 ATPase inh -4, Redox H2O2 prof 13, LYPLA2 counter 43*, LYPLA1 confirm 52* and LYPLA2 conf 27*.
Screening CCN(CC(=O)Nc1c(F)cccc1F)C(=O)CNC(=O)c1cccc(C)c1 returned LYPLA1 inh -1 and LYPLA2 counter -4.
`CCC(=O)N1CCN(c2ccc(NC(=S)NC(=O)c3cccc([N+](=O)[O-])c3)cc2)CC1` gave LYPLA1 inh 39*, p97 ATPase inh -2, Redox H2O2 prof -4, LYPLA2 counter 58*, LYPLA1 confirm 33* and LYPLA2 conf 55*.
Cc1ccc(C)c(Oc2coc3cc(OC(=O)c4cccs4)ccc3c2=O)c1 was read as LYPLA1 inh -3, p97 ATPase inh -2, Redox H2O2 prof 2 and LYPLA2 counter 22.
O=C1C=C(N2CCOCC2)c2ccccc2C1=O was read as LYPLA1 inh 43*, LYPLA2 counter 68*, LYPLA1 confirm 50* and LYPLA2 conf 79*.
For O=C(COc1ccccc1Cl)Nc1ccc(N2CCCC2)cc1 the results were LYPLA1 inh 33*, LYPLA2 counter 27*, LYPLA1 confirm 1 and LYPLA2 conf -2.
`COc1ccc(C(=O)N2CCC(=O)N(C(CO)Cc3ccccc3)CC2)cc1` (centres undefined) gave LYPLA1 inh -1, p97 ATPase inh 7, Redox H2O2 prof 0 and LYPLA2 counter 2.
O=c1[nH]nc(CNc2ccc(O)cc2)c2ccccc12 was read as LYPLA1 inh 16*, p97 ATPase inh 1, Redox H2O2 prof 1, LYPLA2 counter 34*, LYPLA1 confirm 5 and LYPLA2 conf 5.
Screening COc1ccc([C@H]2CC(=O)C=C(c3cccc(OC)c3)C2)cc1 returned LYPLA1 inh -3 and LYPLA2 counter 3.
C=CCn1c(SCC(=O)N2CCCC2=O)nc2sc(CC)cc2c1=O was read as LYPLA1 inh 21*, LYPLA2 counter 38*, LYPLA1 confirm 4 and LYPLA2 conf -3.
CC#CC(=O)N1CCC(n2nccc2NC(=O)c2ccc3c(c2)OCO3)CC1 was read as LYPLA1 inh 26*, LYPLA2 counter 31*, LYPLA1 confirm 37* and LYPLA2 conf 30*.
`CCN(CC(=O)Nc1ccc(NC(C)=O)cc1)C(=O)Cc1cccc2ccccc12` gave LYPLA1 inh -1 and LYPLA2 counter -4.
Screening O=C1c2cccc3c(O)ccc(c23)C(=O)N1Cc1ccccc1 returned LYPLA1 inh 21*, p97 ATPase inh 9, Redox H2O2 prof 0, LYPLA2 counter 31* and LYPLA1 confirm 24*.
For O=C(NC(=S)N(Cc1ccccc1)Cc1ccccc1)c1ccccc1F the results were LYPLA1 inh 1, p97 ATPase inh -2, Redox H2O2 prof 2 and LYPLA2 counter 7.
For CCCOC(=O)c1ccc(Oc2coc3c(CN(CC)CC)c(O)ccc3c2=O)cc1 the results were LYPLA1 inh 30*, p97 ATPase inh -4, Redox H2O2 prof 0, LYPLA2 counter 34*, LYPLA1 confirm 32* and LYPLA2 conf 28*.
For O=C(C1CCC(Cn2c(=S)[nH]c3ccccc3c2=O)CC1)N1CCN(c2ccccc2)CC1 (centres undefined) the results were LYPLA1 inh 36*, p97 ATPase inh 2, Redox H2O2 prof 2, LYPLA2 counter 53*, LYPLA1 confirm 45* and LYPLA2 conf 52*.
Screening COc1cc(C(C(=O)NC2CCCC2)N(C(=O)c2snc(C(N)=O)c2N)c2ccccc2)cc(OC)c1OC (centres undefined) returned LYPLA1 inh 2 and LYPLA2 counter 2.
`Cc1cc(SCC(=O)NCCC2=CCCCC2)nc2ccccc12` gave LYPLA1 inh -1, p97 ATPase inh -6, Redox H2O2 prof 0 and LYPLA2 counter -5.
For O=C(O)c1cccc(NC(=O)c2ccc3c(c2)C(=O)N(c2cccc([N+](=O)[O-])c2)C3=O)c1 the results were LYPLA1 inh 0 and LYPLA2 counter 24.
COc1ccc(C(=O)NC(=S)Nc2ccc(N3CCOCC3)cc2)cc1Cl was read as LYPLA1 inh 14*, LYPLA2 counter 39*, LYPLA1 confirm 25* and LYPLA2 conf 55*.
